Source: PubChem BioAssay
BRCA1 expr act = increases BRCA1 expression. Potency, µM (highest dose often 46.1 µM), hits mostly activators. actives 1.1% (n = 380,000). AID 624202. MCF7-BRCA1-FFLuc reporter, luminescence, 48 h; response scale: scaled: vehicle 0%, 10 µM genistein 100%; note: nearly all actives have a fitted effect of over 80% in size
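First, MCF7-BRCA1-FFLuc cells (2000/well) attach for 2 h; next, compounds are pin-added and incubated 48 h at 37 °C; finally, luciferase reagent is added and luminescence read after 15 min.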
DRD3 antagonist = D3 dopamine receptor (human) antagonism; max response, negative = inhibition, %; actives 2.5% (n = 360,000); D3R cells, DiscoveRx beta-arrestin luminescence, antagonist mode; hits give low values; in the data active = max response below about -50%; inconclusive = no clear call, values can overlap the other calls
Target sequence (P35462 whole entry, looked up): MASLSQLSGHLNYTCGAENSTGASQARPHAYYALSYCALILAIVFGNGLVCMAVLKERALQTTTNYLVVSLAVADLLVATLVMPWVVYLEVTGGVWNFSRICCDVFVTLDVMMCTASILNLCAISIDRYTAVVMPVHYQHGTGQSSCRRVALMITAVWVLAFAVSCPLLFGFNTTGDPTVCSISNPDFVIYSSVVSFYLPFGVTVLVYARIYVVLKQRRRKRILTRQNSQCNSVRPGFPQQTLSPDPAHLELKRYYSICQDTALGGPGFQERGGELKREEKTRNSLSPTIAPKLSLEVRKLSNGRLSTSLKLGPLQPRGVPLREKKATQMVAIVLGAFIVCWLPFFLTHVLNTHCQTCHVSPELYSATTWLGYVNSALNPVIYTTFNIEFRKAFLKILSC
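Cells expressing the human receptor were seeded at 1500 cells/well, incubated overnight at 37 degrees C in 5% CO2, then exposed to library compounds with dopamine controls for 90 minutes at 37 degrees C before luminescent detection.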
RGS4 inh = human RGS4 inhibition; P49798; Transcreener GDP fluorescence polarization, RGS4-accelerated GTP hydrolysis; Potency, µM (doses to about 114 µM), hits mostly inhibitors; actives 0.039% (n = 390,000); AID 504845; note: nearly all actives have a fitted effect of over 75% in size
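MLSMR compounds (23 nl, pin-transferred) preincubated 10 min at room temperature with a 500nM (2x) first reagent, then RGS4 at 900nM (2x) plus Transcreener GDP mix added; fluorescence polarization (620/688 nm) read before and after 90 min at 30 °C.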
PTHR1 agonist = activates the human parathyroid hormone receptor PTHR1; Q03431; HEK293 GP2 PTHR1 cells, GloSensor cAMP luminescence, 1 h; Potency, µM (series often up to 115 µM), actives largely listed as activators; actives 0.075% (n = 410,000); AID 743266; note: nearly all actives have a fitted effect of over 55% in size
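HEK-293-derived GP2 cells expressing PTHR1 and a GloSensor cAMP reporter, 3,000/well, plated overnight, given luciferin plus IBMX (each 0.5 mM as added) for 1 h at 37 °C, then compound for 1 h at 37 °C. Luminescence was read after 15 min at room temperature.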
D3 ag = D3 dopamine receptor (human) agonism. actives 0.58% (n = 410,000). max activation, %. D3R DiscoveRx beta-arrestin cells, luminescence, 90 min. P35462. AID 652048; in the data active = max activation above about 30%
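Agonist-mode cell screen: cells plated at 1500/well and incubated overnight at 37 °C, then exposed to library compounds for 90 min at 37 °C. Detection reagent was added for 30–60 min at room temperature, and luminescence was read.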
B2AR arrestin = beta2AR (human) beta-arrestin recruitment activity; actives 0.02% (n = 330,000); Potency, µM (series often up to 46.1 µM), hits mostly activators; P07550; beta-arrestin recruitment to beta2AR, cell-based reporter; note: nearly all actives have a fitted effect of over 65% in size
Numbers stand for hits; 0 = inactive; ? = inconclusive; - = no result shown; [ ] = another dose, or the depositor's remark. Most compounds without a hit are left out; they make up all but 3.7% or so of the library. Unless noted, calls come from the whole dose curve; as a rule, active = well fitted curve in the direction sought with a large enough effect; inconclusive = small, poorly fitted or top-dose-only effect, or another doubt; inactive = no such curve, though single readings can be large; an effect the other way counts as inactive or inconclusive.

SMILES	BRCA1 expr act	DRD3 antagonist	RGS4 inh	PTHR1 agonist	D3 ag	B2AR arrestin
CCN(CC(=O)NCc1ccc(F)cc1)C(=O)c1cc2ccccc2o1	0	0	0	0	0	0
CN(CCO)CCOCCOc1cccc2ccccc12	0	0	0	0	0	0
CCn1cc(Cl)c(C(=O)Nc2ccccc2C(N)=O)n1	0	0	0	0	48	0
COc1cc(-c2nnc(COC(=O)c3nn(CC(C)C)c(=O)c4ccccc34)o2)cc(OC)c1OC	0	0	?	0	56	0
Cc1ccccc1NC(=O)COC(=O)c1ccc(S(C)(=O)=O)c([N+](=O)[O-])c1	0	-98.1	0	0	0	0
O=C(CNC(=O)c1ccccc1Br)N/N=C/c1ccccc1O	0	0	0	0	0	0
COc1cc(/C=C2\SC(=O)N(CC(=O)Nc3ccccc3F)C2=O)cc(Cl)c1O	0	0	0	0	59	0
CCc1ccc(OCC(O)CN2CCN(c3ccccn3)CC2)cc1 (stereo not drawn)	0	0	0	0	0	0
O=C(/C=C/c1ccccc1)CCN1CCCCC1	0	-88	0	0	0	-
Oc1ccc(F)c(CN2CCN(c3ncc(Cc4ccccc4)cn3)CC2)c1	-	0	-	0	0	-
